# Screening data from PubChem BioAssay.
# Only some compounds are listed: those with a hit (about 18% of all), similar ones and a draw of the others.
# TDP1 cell CPT: DT40-hTDP1 cell growth loss with CPT | chicken DT40 Tdp1-/-;hTDP1 cells + 20 nM CPT, ATP luminescence, 48 h | Potency, µM (doses to about 46.2 µM), for the others: top-dose activity change, negative = growth inhibition, most hits filed as inhibitors | 420,000 compounds, 12% hits | AID 686979; also: nearly all actives have a fitted effect of over 55% in size
#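 Chicken DT40 Tdp1-/- cells stably complemented with human TDP1 were seeded at 400 cells/well in medium containing 20 nM camptothecin, exposed to pin-transferred compounds, and grown at 37 °C for at least 48 hr. Viability was read as ATP luminescence.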
# TDP1 cell noCPT: qHTS for Inhibitors of human tyrosyl-DNA phosphodiesterase 1 (TDP1): qHTS in cells in absence of CPT. DT40 Tdp1-/- hTDP1 cells, no CPT, ATP luminescence, 48 h. 420,000 compounds, 15% hits. Potency, µM (doses to about 46.2 µM), for inactives: top-dose activity change, negative = growth inhibition, most hits filed as inhibitors. AID 686978, 2013; also: nearly all actives have a fitted effect of over 55% in size
#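 Seeded 400 DT40-hTDP1 cells/well (vehicle DMSO, no 20 nM CPT); pinned compounds; ≥48 hr at 37 °C; CellTiter-Glo luminescence as viability measure.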
# GCN5L2 inh: inhibitors of human GCN5L2 histone acetyltransferase; Q92830; GCN5L2 HAT assay, ThioGlo1 CoA-SH fluorescence; Potency, µM (titrated, usually from 58.9 µM), for the others: top-dose activity change, negative = inhibition, most hits filed as inhibitors; 390,000 compounds, 0.21% hits; AID 504327
# Target sequence (Q92830 whole entry, looked up): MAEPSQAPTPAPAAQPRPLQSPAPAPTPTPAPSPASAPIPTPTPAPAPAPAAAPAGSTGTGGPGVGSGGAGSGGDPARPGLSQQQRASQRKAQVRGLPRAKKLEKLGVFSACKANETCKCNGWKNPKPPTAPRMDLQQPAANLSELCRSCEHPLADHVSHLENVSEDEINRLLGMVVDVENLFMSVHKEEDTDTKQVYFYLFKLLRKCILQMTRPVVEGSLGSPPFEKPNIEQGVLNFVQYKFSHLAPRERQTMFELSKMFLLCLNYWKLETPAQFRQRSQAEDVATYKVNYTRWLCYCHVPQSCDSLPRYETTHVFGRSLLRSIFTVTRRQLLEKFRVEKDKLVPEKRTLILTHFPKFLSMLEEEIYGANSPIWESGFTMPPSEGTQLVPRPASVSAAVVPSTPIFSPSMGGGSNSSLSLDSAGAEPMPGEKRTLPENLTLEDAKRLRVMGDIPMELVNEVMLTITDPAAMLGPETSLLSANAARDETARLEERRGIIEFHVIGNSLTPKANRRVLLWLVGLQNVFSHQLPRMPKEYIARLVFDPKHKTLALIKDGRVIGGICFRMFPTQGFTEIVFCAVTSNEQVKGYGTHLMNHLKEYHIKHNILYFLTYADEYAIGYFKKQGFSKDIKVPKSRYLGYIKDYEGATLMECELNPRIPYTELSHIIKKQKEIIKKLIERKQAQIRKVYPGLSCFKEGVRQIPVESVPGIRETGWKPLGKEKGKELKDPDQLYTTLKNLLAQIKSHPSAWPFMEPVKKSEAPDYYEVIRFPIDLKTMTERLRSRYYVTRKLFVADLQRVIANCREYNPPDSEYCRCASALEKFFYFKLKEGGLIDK
#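 Free CoA generated was detected with ThioGlo1 (50uM) fluorescence at Ex340nm/Em540nm, read immediately and after 20 min at room temperature. Enzyme, 20 nM in HEPES pH 7.5 buffer, saw compounds 15 min before adding 75uM H3(1-25) peptide and 70uM acetyl-CoA.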
# TDP1 block: TDP1 (human) enzyme inhibition; AID 485290; recombinant TDP1, AlphaScreen DNA substrate cleavage; 350,000 compounds, 0.28% hits; Potency, µM (doses to about 130 µM), for inactives: at the top dose activity change, negative = inhibition, usual class: inhibitors; also: nearly all actives have a fitted effect of over 40% in size
#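 E. coli-derived human Tdp1, 1 nM final. Cpd preinc 15 min RT; substrate 15 nM final, 5 min RT; AS bead mix 10 ug/ml final, 10 min RT. Signal loss = tyrosine-FITC cleavage. No-enzyme wells = max signal.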
# VDR inhibitor: vitamin D3 receptor (human) inhibition | Potency, µM, for inactives: max response, negative = inhibition, actives largely listed as inhibitors | 400,000 compounds, 0.93% hits | AID 504847 | VDR-SRC2-3 peptide fluorescence polarization, 2 h
#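 FP read-out; VDR + SRC2-3 coactivator peptide; 23 nl compound by pintool; 2 h RT incubation; reagents held at 4 deg C, protected from light.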
# PLK1 PBD inh: blocks phosphopeptide binding to human PLK1 polo-box domain; P53350; AID 720504; Plk1 PBD binding of FITC phosphopeptide, fluorescence polarization; Potency, µM, inactives show max response, negative = inhibition, most hits filed as inhibitors; 360,000 compounds, 2.8% hits; also: series mostly up to about 57 µM; nearly all actives have a fitted effect of over 65% in size
# Active calls of the source: *; u = inconclusive; x = no result shown; [ ] = dose if it differs, or a comment. Calls follow the shape of the dose curve; as a rule, active = well fitted curve in the direction sought with a large enough effect; inconclusive = small, poorly fitted or top-dose-only effect, or another doubt; inactive = no such curve, though single readings can be large; an effect the other way counts as inactive or inconclusive. % is scaled to controls: 0 for no effect and ±100 for the full control effect; potency is read from the fitted curve at half-maximal effect.
SMILES,TDP1 cell CPT,TDP1 cell noCPT,GCN5L2 inh,TDP1 block,VDR inhibitor,PLK1 PBD inh
COc1ccc(OCCOc2ccc(/C=C3\C(=N)N4N=C(C)SC4=NC3=O)cc2)cc1,4%,-14%,-3%,35µM*,-29%,u
Cc1ccc2nc(-c3ccc(C)o3)c(Nc3ccc(Cl)cc3)n2c1,u,u,x,2%,u,x
Cn1c(N)c(C(=O)COC(=O)c2ccccc2C(=O)c2ccc(Cl)c([N+](=O)[O-])c2)c(=O)n(C)c1=O,u,18µM*,-10%,0%,0%,-4%
N#Cc1nc(COc2ccccc2)oc1N1CCN(Cc2ccccc2)CC1,u,u,-10%,9%,-13%,30µM*
Cc1cccc(-n2c(C)nc3cc(C(=O)N4CCOCC4)ccc32)c1,-22%,-14%,-1%,3%,u,27µM*
CC(=O)NCCNc1nc(NC(C)C)nc2ccsc12,5%,4%,x,x,x,1%
NC(=O)c1ccc[n+]([C@@H]2O[C@H](COP(=O)([O-])OP(=O)(O)OC[C@H]3O[C@@H](n4cnc5c(N)ncnc54)[C@H](O)[C@@H]3O)[C@@H](O)[C@H]2O)c1,7%[21.1 µM],-18%[21.1 µM],x,x,x,x
COc1ccc(N=C2c3ccccc3-c3ccc([N+](=O)[O-])cc32)cc1,-18%,-14%,x,x,9%,-3%
CC(N)CN (configuration not stated),x,x,x,12%,x,x
Cc1ccc(C(=O)CNc2ccc(C)c(Cl)c2)cc1,u,-2%,-1%,0%,-8%,-24%
COc1ccc(C(=O)c2sc3nc(C)cc(-c4cccs4)c3c2N)cc1OC,u,23µM*,-10%,-3%,4%,u
Cc1cc(C)nc(N2CCCC(C(=O)NC(C)C)C2)n1 (configuration not stated),-9%,2%,4%,-2%,-20%,-5%
c1ccc(Nc2ccnc(Nc3ccccc3)n2)cc1,u,21µM*,-8%,3%,-4%,-8%
CCOC(=O)Cc1csc(SCn2nnc3ccccc3c2=O)n1,-22%,u,-24%,3%,0%,-11%
COc1ccc(/C=C2\N=C(c3ccc(C)cc3)OC2=O)cc1,3%,-4%,-19%,x,u,-7%
CCCn1c(N)c(C(=O)CN(C)CC(=O)Nc2cc(C)ccc2C)c(=O)[nH]c1=O,13µM*,13µM*,1%,-2%,-9%,-10%
CSc1cccc(NC(=S)N(CCCN2CCCC2)Cc2cccs2)c1,u,u,0%,5%,-18%,2%
COc1ccc(-c2nnc(SCC(=O)Nc3ccc(C(C)=O)cc3)nc2-c2ccc(OC)cc2)cc1,12µM*,10µM*,-1%,4%,11%,x
COc1ccc2c(c1OC)C(=O)N1N=C(c3ccc(F)cc3)CC21 (configuration not stated),u,16µM*,-10%,2%,u,12µM*
C=CCOC(=O)c1cn(CC)c2nc(C)ccc2c1=O,8%,-5%,-3%,8%,2%,-4%
CCn1c(SCC(=O)N2CCN(c3ccc(F)cc3)CC2)nc2ccccc2c1=O,21µM*,u,1%,1%,4%,-19%
COc1ccc(C(C)(NC(C)=O)c2nc(-c3cccc(C#N)c3)cs2)cc1 (configuration not stated),15µM*,16µM*,x,x,x,-2%
COc1cc(COc2ccc(S(=O)(=O)N3CCOCC3)cc2[N+](=O)[O-])ccc1OC(F)F,18µM*,u,x,x,-16%,1%
O=C1N/C(=N\N=C\c2ccccn2)SC1Cc1cccc(SC(F)F)c1 (configuration not stated),7.3µM*,5.8µM*,-1%,9%,18%,-19%
CN(C)C(=O)CCc1ccc2c3c([nH]c2c1)[C@]1(C)[C@@H](C(=O)N2CCCCC2)C[C@H](CC(=O)NCc2cccc(C(F)(F)F)c2)C(=O)N1CC3,21µM*,21µM*,-3%,2%[56.1 µM],-7%,-5%
SMILES,TDP1 cell CPT,TDP1 cell noCPT,GCN5L2 inh,TDP1 block,VDR inhibitor,PLK1 PBD inh
COc1cc(OC)nc(Oc2cccc(Cl)c2C)n1,2%,5%,x,x,4%,-7%
O=C(Cc1ccccc1)N/N=C/c1ccc2c(c1)OCO2,11%,-27%,0%,5%,-3%,-18%
Cc1ccc(-c2nc3[nH]c(=O)cc(NC(=O)c4cccs4)n3n2)cc1,u,u,-13%,4%,-3%,-13%
COc1ccc(N=Cc2ccc(N(CCC#N)CCC#N)cc2)cc1,5%,-19%,x,x,6%,-6%
Cc1cccc(N=c2oc3cc(O)ccc3cc2C(N)=O)c1,u,15µM*,-1%,8%,-7%,-5%
CN(C(=O)CC1C(=O)NCCN1Cc1ccccc1C(F)(F)F)C1CCOCC1 (configuration not stated),u,21µM*,-4%,1%,u,11µM*
Nc1nc(CCl)nc(N(c2ccccc2)c2ccccc2)n1,u,u,-8%,4%,12%,-9%
CCc1c(-c2ccccc2F)ncn1Cc1cccc(-c2ccccc2)c1,2.6µM*,2.6µM*,x,x,x,-15%
CCCCC[C@@H](C)N1C[C@@H](COCc2ccccc2)Oc2cc(N3CCC[C@@H]3CO)ccc2S1(=O)=O,u,u,x,x,x,-3%
CC(=O)N[C@@H]1C(O)OC(CO)C(O)C1O (some centres not stated),x,x,0%,u,6%,x
COC(=O)[C@@]12CCCCN1[C@H](c1ccc(-c3ccc4c(c3)OCO4)cc1)[C@H]1C(=O)N(C)C(=O)[C@H]12,13µM*,23µM*,-6%,3%,-1%,-1%
CCOc1ccc(NC(=O)CN(C)C(=O)c2ccccc2CCc2ccccc2)cc1OCC,21µM*,u,u,x,-5%,6%
CCNS(=O)(=O)c1ccc(CCC(=O)N2CCN(c3cccc(Cl)c3)CC2)cc1,u,23µM*,-1%,x,-2%,-2%
C=CCn1c(N)c(C(=O)OC(C)CC)c2nc3ccccc3nc21 (configuration not stated),-25%,u,u,3%,-5%,-10%
COc1ccc(NC(=O)N(C)C[C@H]2OCCCC[C@@H](C)Oc3ccc(NC(=O)c4ccccc4)cc3C(=O)N([C@H](C)CO)C[C@@H]2C)cc1,u,21µM*,x,x,x,-26%
FC(F)Oc1ccc(NC(=S)NCc2ccccc2)cc1,-27%,u,-10%,0%,-4%,-15%
O=[N+]([O-])c1ccc(N2CCN(c3ccccc3O)CC2)c(Cl)c1,21µM*,23µM*,-15%,0%,-19%,-9%
CCC(=O)c1ccc(OCC(=O)Nc2ccc3c(c2)OCCO3)cc1,-19%,12µM*,-2%,3%,4%,-5%
CCCCCn1c(-c2ccc(OC)c(OC)c2)nc2ccccc21,u,7.3µM*,-8%,3%,0%,x
C[C@@H]1CN([C@@H](C)CO)C(=O)CCCn2nncc2CO[C@@H]1CN(C)S(=O)(=O)c1cn(C)cn1,-2%,7%,x,x,x,-21%
O=C(Nc1cccc(C(=O)N2CCCCC2)c1)c1ccccc1Br,-3%,9%,-2%,5%,8%,-5%
